Results on 20 molecules are retold here after PubChem BioAssay AID624098 (National Center for Advancing Translational Sciences (NCATS), 2012).

Records with an inconclusive call do not appear. Active and inactive are the calls of the source.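 The calls were made as follows: active = immobility above 50% at 10 µM after 1 hour; inconclusive = immobility from 15% to 50% at 1 hour; inactive = immobility below 15%.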

The first test is described as follows: Assay for General Anesthetic Phenotype in Xenopus Tadpoles. The conditions noted are these: startle-response immobility, 1 h, at 10 µM, stronger effect = higher value. An excerpt: Anesthetic development has remained a largely empirical process. There are growing concerns about the cognitive effects of known general anesthetics and acceleration of the onset of neurodegenerative disease. The compounds' toxicity and multiple specific binding targets in the mammalian brain [4] has made them less attractive as drug leads. This assay was designed for the in vivo follow-up testing of compounds in tadpoles. References: [1] S.L. Bianchi, T. Tran, C. Liu, S. Lin, Y. Li, J.M. Keller, R.G. Eckenhoff, and M.F. Eckenhoff, Brain and behavior changes in 12-month-old Tg2576 and nontransgenic mice exposed to anesthetics. Neurobiol Aging 29 (2008) 1002-10. Z. Xie, Y. Dong, U. Maeda, R.D. Moir, W. Xia, D.J. Culley, G. Crosby, and R.E. Tanzi, The inhalation anesthetic isoflurane induces a vicious cycle of apoptosis and amyloid beta-protein accumulation. J Neurosci 27 (2007) 1247-54. P. Honegger, and J.M. Matthieu, Selective toxicity of the general anesthetic propofol for GABAergic neurons in rat brain cell cultures. J Neurosci Res 45 (1996) 631-6. M.F. Eckenhoff, K. Chan, and R.G. Eckenhoff, Multiple specific binding targets for inhaled anesthetics in the mammalian brain. J Pharmacol Exp Ther 300 (2002) 172-9. C.A. Butts, J. Xi, G. Brannigan, A.A. Saad, S.P. Venkatachalan, R.A. Pearce, M.L. Klein, R.G. Eckenhoff, and I.J. Dmochowski, Identification of a fluorescent general anesthetic, 1-aminoanthracene. Proc Natl Acad Sci U S A 106 (2009) 6501-6. W.A. Lea, J. Xi, A. Jadhav, L. Lu, C.P. Austin, A. Simeonov, and R.G. Eckenhoff, A high-throughput approach for identification of novel general anesthetics. PLoS One 4 (2009) e7150.
Pre-limb bud Xenopus tadpoles were obtained in large batches from Nasco, Inc. Batches of 10 tadpoles were placed in 20 mm Petri dishes with approximately 20 ml of pond water ("pond water" is approximately a 20-fold dilution of Ringers saline solution). Compounds were added to the pond water from DMSO stock to obtain 100, 10 and 1 microM concentrations. Tadpoles were then incubated with these solutions for 1 hour, and then scored for "anesthesia". Anesthesia in this case is lack of movement in response to a sharp tap on the Petri dish lid, i.e., a lack of startle response. This correlates well to the loss of righting reflex in rodents and the loss of consciousness in humans. The pond water is then changed, and the return of a startle response is monitored for 24 hours. Immobility at 24 hours is considered death.
Take `O=C(Cn1nc(C2CC2)ccc1=O)NCCc1ccccc1`: the immobility is 0% (inactive).
For `C[S+](=O)([O-])c1ccc(-c2ccc(=O)n(CC(=O)NCCc3ccccc3)n2)cc1`, the immobility is 5% (inactive).
On the same count and under the same terms, to `CN(C)c1ccc(-c2ccc(=O)n(CC(=O)NCCc3ccccc3)n2)cc1` belongs 0% (inactive); to `O=C(Cn1nc(-c2cccnc2)ccc1=O)NCCc1ccccc1`, 0% (inactive); to `CC(C)COc1ccc(-c2ccc(=O)n(CC(=O)NCCc3ccccc3)n2)cc1`, 100% (active).
On the same count and under the same terms, to `CC(C)c1ccc(=O)n(CC(=O)NCCc2ccccc2)n1` belongs 0% (inactive).
For the molecule `O=C(Cn1nc(-c2ccc3c(c2)OCO3)ccc1=O)NCCc1ccccc1`, the immobility is 0% (inactive).
Take `Cc1ccc(-c2ccc(=O)n(CC(=O)NCCc3ccccc3)n2)cc1`: the immobility was 90% (active).
Still for that read-out and setting: to `CC(C)(C)c1ccc(-c2ccc(=O)n(CC(=O)NCCc3ccccc3)n2)cc1` belongs 90% (active); to `COc1ccc(-c2ccc(=O)n(CC(=O)NCCc3ccccc3)n2)cc1`, 75% (active); to `O=C(Cn1nc(-c2ccc(C(F)(F)F)cc2)ccc1=O)NCCc1ccccc1`, 0% (inactive).
Still for that read-out and setting: the result for `COc1ccc(-c2ccc(=O)n(CC(=O)NCCc3ccccc3)n2)cc1OC` reads 10% (inactive); that for `CC(C)Oc1ccc(-c2ccc(=O)n(CC(=O)NCCc3ccccc3)n2)cc1`, 95% (active); that for `Cc1ccc(-c2ccc(=O)n(CC(=O)NCCc3ccccc3)n2)cn1`, 0% (inactive).
The same measure, in the same setting: to `COc1ccccc1-c1ccc(=O)n(CC(=O)NCCc2ccccc2)n1` belongs 5% (inactive).
As for `O=C(Cn1nc(-c2ccc(OC(F)(F)F)cc2)ccc1=O)NCCc1ccccc1`, the immobility was 80% (active).
For `Cc1ccccc1-c1ccc(=O)n(CC(=O)NCCc2ccccc2)n1`, the immobility is 0% (inactive).
As for `CCCCc1ccc(-c2ccc(=O)n(CC(=O)NCCc3ccccc3)n2)cc1`, the immobility is 5% (inactive).
Same read-out and setting: to `O=C(Cn1ncccc1=O)NCCc1ccccc1` belongs 0% (inactive); to `Cc1ccc(=O)n(CC(=O)NCCc2ccccc2)n1`, 5% (inactive).

Staying with this test, now noted: startle-response immobility, 1 h, measured here: 24 h immobility, toxicity/death, at 10 µM.
The molecule `O=C(Cn1nc(C2CC2)ccc1=O)NCCc1ccccc1` came in with an immobility of 5%.
Still for that read-out and setting: the result for `C[S+](=O)([O-])c1ccc(-c2ccc(=O)n(CC(=O)NCCc3ccccc3)n2)cc1` reads 5%; that for `CN(C)c1ccc(-c2ccc(=O)n(CC(=O)NCCc3ccccc3)n2)cc1`, 10%; that for `O=C(Cn1nc(-c2cccnc2)ccc1=O)NCCc1ccccc1`, 15%.
The same measure, in the same setting: to `CC(C)COc1ccc(-c2ccc(=O)n(CC(=O)NCCc3ccccc3)n2)cc1` belongs 0%; to `CC(C)c1ccc(=O)n(CC(=O)NCCc2ccccc2)n1`, 5%.
The same measure, in the same setting: to `O=C(Cn1nc(-c2ccc3c(c2)OCO3)ccc1=O)NCCc1ccccc1` belongs 0%.
With `Cc1ccc(-c2ccc(=O)n(CC(=O)NCCc3ccccc3)n2)cc1`, the immobility stood at 0%.
Same read-out and setting: the result for `CC(C)(C)c1ccc(-c2ccc(=O)n(CC(=O)NCCc3ccccc3)n2)cc1` reads 10%.
The same measure, in the same setting: to `COc1ccc(-c2ccc(=O)n(CC(=O)NCCc3ccccc3)n2)cc1` belongs 5%.
The same measure, in the same setting: the result for `O=C(Cn1nc(-c2ccc(C(F)(F)F)cc2)ccc1=O)NCCc1ccccc1` reads 5%.
`COc1ccc(-c2ccc(=O)n(CC(=O)NCCc3ccccc3)n2)cc1OC`: the immobility was found to be 15%.
Still for that read-out and setting: to `CC(C)Oc1ccc(-c2ccc(=O)n(CC(=O)NCCc3ccccc3)n2)cc1` belongs 5%; to `Cc1ccc(-c2ccc(=O)n(CC(=O)NCCc3ccccc3)n2)cn1`, 0%; to `COc1ccccc1-c1ccc(=O)n(CC(=O)NCCc2ccccc2)n1`, 15%.
Still for that read-out and setting: the result for `O=C(Cn1nc(-c2ccc(OC(F)(F)F)cc2)ccc1=O)NCCc1ccccc1` reads 10%; that for `Cc1ccccc1-c1ccc(=O)n(CC(=O)NCCc2ccccc2)n1`, 10%; that for `CCCCc1ccc(-c2ccc(=O)n(CC(=O)NCCc3ccccc3)n2)cc1`, 5%.
The same measure, in the same setting: the result for `O=C(Cn1ncccc1=O)NCCc1ccccc1` reads 5%; that for `Cc1ccc(=O)n(CC(=O)NCCc2ccccc2)n1`, 15%.
